According to PubChem BioAssay (Tox21):
Inconclusive results are not listed. Where a call stands in place of a potency, no number is given. More than one record can exist for a structure, and the calls need not agree. The source made the active and inactive calls. The call rests on the fitted dose curve; in most records, active means well fitted cell-killing curve with a large enough effect in the repeat runs; inconclusive means weak or mixed curves, or effect the other way; inactive means flat fitted curve, though single readings scatter.

Assay: cAMP Responsive Elements (CRE) small molecule agonists, cell-based qHTS assay: qHTS cell viability counter screen (AID 2060914);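 further: viability read after 3 h of compound exposure; nearly all actives have a fitted effect of over 50% in size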
Conditions: CRE-bla HEK293T viability, CellTiter-Glo luminescence, 5 h; series mostly up to 92.4 µM
Description: National Center for Advancing Translational Sciences [NCATS]
Division of Preclinical Innovation [DPI]
U.S. Environmental Protection Agency [EPA]
National Institutes of Environmental Health Sciences [NIEHS]
National Toxicology Program [NTP]
U.S. Food and Drug Administration [FDA]
CREB (cyclic-AMP Responsive Element Binding Protein) is a cellular transcription factor. It binds to certain DNA sequences called cAMP Responsive Elements (CRE) and regulates the transcription of the genes. […] This cell line can be used to find agonists/antagonists of the cyclic AMP signaling pathway. The activation of the report gene under culture conditions can be detected by fluorescence intensity. This cell line has been used to screen the Tox21 10K compound library to identify agonists that induce oxidative stress. The cytotoxicity of the Tox21 compound library against the CRE-bla cell line was tested in parallel by measuring the cell viability using CellTiter-Glo assay (Promega, Madison, WI) in the same wells.
Tox21 Assay Protocol Summary:
CRE-bla Hek 293T cells were suspended in assay medium (DMEM containing 10% dialyzed FBS, 0.1 mM NEAA, 1 mM sodium pyruvate and 25 mM HEPES) and dispensed at 2,000 cells/5 uL /well into 1536-well black wall/clear bottom plates using a Multidrop Combi (ThermoFisher Scientific, Waltham, MA) dispenser. After the assay plates were incubated at 37 C/5% CO2 for 18 hrs, 23 nL of compounds dissolved in DMSO, positive controls or DMSO only was transferred to the assay plate by a pintool workstation (Kalypsys, San Diego, CA). After the plates were incubated at 37 C/5% CO2 for 3 hrs, 1 uL of LiveBLAzer B/G FRET substrate (Invitrogen, Carlsbad, CA) was added to each well using Bioraptr Flying Reagent Dispenser (FRD, Aurora Discovery, San Diego, CA). The plates were incubated at room temperature for 2 h, then fluorescence intensities were measured using an Envision plate reader (PerkinElmer, Shelton, CT) at Excitation 405nm, Emission 460nm and 530nm. The % activity was determined from the ratio of 460nm/530nm. For cell viability readout that measures cytotoxicity, 4 uL /well of CellTiter-Glo reagent was added into the assay plates using Bioraptr FRD. After 30 min incubation at room temperature, the luminescence intensity in the assay plates was measured using a ViewLux (PerkinElmer, Shelton, CT) plate reader.
Potency means the concentration at half of the fitted maximal effect.

SMILES	Potency	activity change, negative = cytotoxicity
O=C(Cl)c1cc(Cl)cc(Cl)c1	inactive	
COCCCOc1ccnc(CS(=O)c2nc3ccccc3[nH]2)c1C (stereo not given)	inactive	
C[C@@H](C1=C(CCN(C)C)Cc2ccccc21)c1ccccn1	inactive	
COc1ccc(CN(CCN(C)C)c2ccccn2)cc1	inactive	
CC(=O)CCc1ccccc1	inactive	
Nc1cc(Cl)c(O)c(Cl)c1	inactive	
C(/C=C/C=C/Nc1ccccc1)=Nc1ccccc1	inactive	
CC(c1cc(C(C)(C)C)cc(C(C)(C)C)c1O)c1cc(C(C)(C)C)cc(C(C)(C)C)c1O	inactive	
CC(C)c1ccc(C#N)cc1	inactive	
Cc1c(C(=O)O)cccc1[N+](=O)[O-]	inactive	
CN(Cc1ccc(C(C)(C)C)cc1)Cc1cccc2ccccc12	inactive	
CCN(CC)CCOC(=O)C1(c2ccccc2)CCCC1	inactive	
Cc1ncc([N+](=O)[O-])n1CC(O)CCl (stereo not given)	inactive	
O=C1CCC(=O)O1	inactive	
CC(CCC(=O)O)C(=O)O (stereo not given)	inactive	
CN(C)CCc1c[nH]c2ccc(C[C@H]3COC(=O)N3)cc12	inactive	
C=CC(C)(CCC=C(C)C)OC(=O)C(C)C (stereo not given)	inactive	
Cc1ccc2c(c1[N+](=O)[O-])C(=O)c1ccccc1C2=O	inactive	
Oc1ccc2ccccc2c1N=Nc1ccccc1	inactive	
NC(Cc1ccc(F)cc1)C(=O)O (stereo not given)		0.316% [at 8.39 µM] (inactive)

SMILES	Potency	activity change, negative = cytotoxicity
CC(=O)N(CC(O)CO)c1c(I)c(C(=O)NCC(O)CO)c(I)c(C(=O)NCC(O)CO)c1I (stereo not given)	inactive	
Cc1cc(Br)ccc1NC(=O)CCl	inactive	
C=CCOCC(O)CO (stereo not given)	inactive	
CCN(CC)c1ccc(C=O)c(O)c1	inactive	
Cc1ccc(Nc2c(F)cccc2Cl)c(CC(=O)O)c1	inactive	
C=CCOc1ccccc1OCC(O)CNC(C)C (stereo not given)	inactive	
O=[Se](O)O	15.4 µM (active)	25.7% [at 18.9 µM] (inactive)
CCCCCCCOC(=O)c1ccccc1C(=O)OCCCCCCC	inactive	
CC(C)=CCC[C@H](C)CC=O	inactive	
Nc1ccc(C(=O)OCC(O)CO)cc1 (stereo not given)	inactive	
O=C(O)Cc1ccc2c(c1)C(=O)c1ccccc1CO2	inactive	
COC(=O)[C@]1(C)CCC[C@@]2(C)[C@H]1CC=C1C=C(C(C)C)CC[C@@H]12	inactive	
O=C(c1ccc(O)cc1)c1ccc(O)cc1	inactive	
N[C@H]1C(O)O[C@H](CO)[C@@H](O)[C@@H]1O (stereo not given in full)	inactive	
CO[C@H]1O[C@H](CO)[C@@H](O)[C@H](O)[C@H]1O	inactive	
Cc1ccccc1C(OCCN(C)C)c1ccccc1 (stereo not given)	inactive	
COc1ccc(C(C)=O)cc1	inactive	
O=C(c1ccccc1)c1ccc2n1CCC2C(=O)O (stereo not given)	inactive	
CCC(=O)O[C@@H]1C[C@H]2CC[C@]1(C)C2(C)C	inactive	
